# Screening results as filed in PubChem.
# An excerpt weighted towards active compounds, which were near 4.6% of everything screened.
# TRHR enhancer = allosterically enhances the human TRH receptor. P34981. enhancement, % at 2 µM. TRHR cells, fluo-8 calcium fluorescence, EC20 TRH enhancement. 0.66% of 360,000 active; in the data active = enhancement above about 30%; also: 0% is about no effect
# Target sequence (P34981 whole entry, looked up): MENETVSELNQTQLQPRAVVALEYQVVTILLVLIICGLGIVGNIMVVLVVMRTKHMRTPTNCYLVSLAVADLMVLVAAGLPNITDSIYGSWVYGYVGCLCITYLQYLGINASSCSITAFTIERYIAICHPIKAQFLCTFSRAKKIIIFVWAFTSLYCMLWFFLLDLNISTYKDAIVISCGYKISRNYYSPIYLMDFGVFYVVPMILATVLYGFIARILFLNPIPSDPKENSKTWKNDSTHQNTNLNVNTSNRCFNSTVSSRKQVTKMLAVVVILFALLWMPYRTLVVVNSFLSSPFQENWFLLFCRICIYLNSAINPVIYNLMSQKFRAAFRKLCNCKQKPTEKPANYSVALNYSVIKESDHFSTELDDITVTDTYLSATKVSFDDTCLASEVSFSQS
#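 Enhancer read-out: after compound pinning and an initial kinetic agonist-mode read, an EC20 of TRH (10 nM final) was injected and fluo-8 calcium signal (Ex 480/Em 530) followed at 1 s/cycle for 100 cycles in TRHR-expressing cells.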
# D1 PAM = enhances dopamine response at the human D1 receptor | P21728 | HEK293 TREx D1 cells, calcium flux, dopamine EC20 potentiation | potentiation, % at 10 µM | 0.036% of 360,000 active | AID 504651; in the data active = potentiation above about 30%; also: 0% is about no effect
# Epigenetic reg = derepresses silenced GFP reporter in murine cells; Potency, µM (doses to about 53.9 µM), for the others: top-dose GFP activation, most hits filed as activators; murine LDR cells, GFP reporter derepression, 30 h; 0.2% of 280,000 active; active = well fitted activation curve with a large enough effect; inconclusive = small, poorly fitted or top-dose-only effect; also: potency is read from the fitted curve at half-maximal effect; % of control where 0% means no effect; nearly all actives have a fitted effect of over 60% in size
#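 Murine LDR cells carrying a silenced, genomically integrated CMV-driven GFP reporter were exposed to compound for 30 hours at 37 C. After PBS washes, GFP-positive cells (20–120 um objects) were counted by laser-scanning microplate cytometry.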
# D1 antag = antagonists of human D1 dopamine receptor | HEK293 TREx D1 cells, calcium flux, dopamine EC80; stronger effect = lower value | activity change, negative = inhibition, % at 10 µM | 3.2% of 360,000 active; in the data active = activity change below about -30%; also: % is scaled to controls: 0 for no effect and ±100 for the full control effect
#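 Cells carrying a force-coupled, tetracycline-inducible human D1 receptor report calcium flux. Each well gets a 10 s baseline, compound with 180 s monitoring, then an EC80 dopamine stimulus with a second 180 s kinetic read.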
# D1 ag = activates the human D1 dopamine receptor; P21728; HEK293 T-REx D1 cells, calcium flux, agonist mode; activation, % at 2 µM; 1% of 360,000 active; AID 504660; also: 0% is about no effect
#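 Tetracycline-induced HEK293 TREx D1 cells, force-coupled to calcium signalling, were dye-loaded with a no-wash calcium kit. Compound was pin-added after a 10 s baseline. Fluorescence was read kinetically at 1 cycle/s for 180 s, with calcium rises flagged as agonism.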
# TRHR agonist = activates the human TRH receptor; P34981; TRHR cells, calcium flux fluo-8, FDSS agonist mode; activation, % at 2 µM; 0.18% of 360,000 active; AID 493084; also: 0% is about no effect
#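 TRHR-expressing cells, plated overnight in medium with 10% serum, were loaded with fluo-8 calcium dye at room temperature. After a 10 s baseline, library compound was pin-added and calcium release was recorded kinetically (ex 480/em 530) as agonist response.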
# * = called active by the depositor; ? = inconclusive; · = not tested or not shown; [ ] = another dose, or the depositor's remark. Rule as the data show it, unless noted: active = activation above about 30%; inactive = the rest.
SMILES,TRHR enhancer,D1 PAM,Epigenetic reg,D1 antag,D1 ag,TRHR agonist
N/C(=N\N=C/c1ccc(F)cc1)N/N=C\c1ccc(F)cc1,5,-10,·,-59*,11,-1
COc1cccc(NC(=S)N2CCCN(Cc3ccc(F)cc3)C2)c1,1,-12,-2%,-41*,12,0
CC1=NN(c2ccccc2)C(=O)/C1=C\c1ccc(Br)s1,9,4,3%,5,2,0
O=C(NCCc1csc(-c2ccc(F)cc2)n1)c1cccc(F)c1,0,-4,5%,-55*,7,0
Cc1ccc(-c2[nH]c3cc(C(N)=O)ccc3c(=O)c2O)cc1,10,-7,0%,-36*,2,1
CCOC(=O)C1CCCN(Cc2cn3c(-c4cccc(Br)c4)nnc3s2)C1 (centres undefined),-4,2,1%,12,5,-1
CCCCC(=O)Nc1cc(-c2nc3cccnc3s2)ccc1C,-9,0,0%,-1,1,0
COc1ccc(C)cc1S(=O)(=O)Nc1cccc(-c2cn3cccnc3n2)c1,31*,-3,·,-4,1,0
COc1ccc(OCCNS(=O)(=O)c2ccc3oc4ccccc4c3c2)cc1,-12,-3,-2%,19,14,-1
CCOC(=O)C1(Cc2ccc(OC)cc2)CCN(C(=O)c2sc(C)nc2C)CC1,-1,1,1%,-14,3,0
CCOC(=O)N1CCN(C(=O)c2oc3ccc(S(=O)(=O)N4CCCCCC4)cc3c2C)CC1,5,-3,-1%,6,3,0
CC(=O)Nc1ccccc1-c1nc2ccccc2n(C(C)C(=O)Nc2cc(Cl)ccc2C)c1=O (centres undefined),-3,-1,-3%,-5,5,1
CN(C)S(=O)(=O)N1CCC(Oc2cccc(C(=O)NCCC3=CCCCC3)c2)CC1,-10,-1,·,-31*,31*,1
CN1CCN(CCCNC(=O)c2cnn(-c3ccccc3)c2-n2cccc2)CC1,8,-1,-2%,15,3,1
COc1ccc(NC(=O)c2c(NCc3ccc(OC)c(OC)c3OC)sc3c2CCC3)c(OC)c1,-4,-1,?,-8,0,0
O=C(Nc1ccc(Br)cc1F)c1ccc2c(c1)OCCO2,-6,-12,·,-12,1,0
CCCC/C=C/C(NC(=O)c1ccco1)c1ccccc1 (centres undefined),·,·,1%,·,·,·
Cc1ccc(-c2noc(CCCC(=O)Nc3cccnc3)n2)cc1,-12,-3,4%,-34*,20,-1
Cc1cccc(N2CCN(S(=O)(=O)c3ccc4c(c3)C(C(C)C)C(=O)N4)CC2)c1C (centres undefined),2,0,0%,-37*,6,-1
Cc1ccc2scc(N3CCCC(C)C3)c(=O)c2c1 (centres undefined),4,-1,-1%,-10,4,0
CCOC(=O)N1CCc2c(sc3c2c(=O)n(Cc2ccccc2)c(=O)n3Cc2cc(C)ccc2C)C1,5,-3,-3%,4,1,0
CCn1cc(C(=O)Nc2cccc(Cl)c2)c2cc(OC)c(OC)cc2c1=O,-1,0,1%,-18,-1,0
Cc1ccc(NC(=O)c2ccc3c(=O)n4c(nc3c2)CCCCC4)cc1F,-2,·,·,-24,14,0
Cc1ccccc1Cn1ccc(NC(=O)c2cnn3c(C(F)(F)F)cc(-c4ccco4)nc23)n1,-5,-7,1%,-57*,1,0
CCCn1c(C)nc2c(NCCCN(CCO)CCO)nc(C)nc21,·,·,3%,·,·,·
C/C(=C\c1ccccc1)C(=O)c1c(C)cc(C)[nH]c1=O,32*,3,0%,21,-3,1
